From PubChem BioAssay (NCI)
The panel holds about 83,000 compounds, 20% with a hit somewhere; the sample as a whole holds those more often.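 Each cell line was grown in a 96-well plate and treated with one concentration of compound for 48 hours. Values below 10 were considered active.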 Unmarked numbers belong to inactive results. Active and inactive are the calls of the source.

These compounds were tested on HL-60(TB) leukemia (assay: NCI-60 one-dose screen, 48 h (100 = growth as untreated, 0 = no growth, -100 = all killed)). Details: 10 µM unless noted.

| Structure (SMILES) | growth |
| --- | --- |
| CC1CN(CC(O)c2ccc(Br)cc2)CCO1 (stereo not given) | 85.4% |
| COC(=O)c1ccc2c(c1)c1c(C)c3cnccc3c(C)c1n2C | -2.92% (active) |
| c1ccc2cc(Cn3cc(CSc4nc5ccccc5s4)nn3)ccc2c1 | 102% |
| O=C(NCCO)Nc1ccc(-c2nc(N3CCOCC3)c3cccn3n2)cc1 | 24.2% |
| CCOC(=O)c1nn(C2CCCCO2)c2ccc(NC(=O)CSc3nc4ccccc4c(=O)[nH]3)cc12 (stereo not given) | 118% |
| COc1ccc(C(C)=O)c(OC)c1 | 115% |
| COc1cc2c3c(c1)nc(C)n3CCC2 | 99.7% |
| Cc1cccc(NCc2cn(-c3ccc(C(=O)O)cc3)nc2-c2ccc(C(=O)O)cc2)n1 | 101% |
| CCN(CC)CCS(=O)(=O)CCNc1ccnc2cc(Cl)ccc12 | -22.5% (active) |
| CCCCc1n(Cc2ccc3ccccc3c2)c2ccccc2[n+]1Cc1ccc2ccccc2c1 | -59.2% (active) |
| CO[C@H]1/C=C/O[C@@]2(C)Oc3c(C)c(O)c4c(O)c(c5c(nc6cc(C)ccn65)c4c3C2=O)NC(=O)/C(C)=C\C=C\[C@H](C)[C@H](O)[C@@H](C)C(O)[C@@H](C)[C@H](OC(C)=O)[C@@H]1C (stereo not given in full) | 102% |
| Cn1cc(-c2csc(-c3cn(C)c4ccccc34)n2)c2cnccc21 | -41.4% (active) |
| CCOc1ccc(Nc2ccnc3cc(Cl)ccc23)cc1 | -25.6% (active) |
| O=C(/C=C\c1ccc(O)c(O)c1)c1ccccc1O | 11.6% |
| COc1cc(NC(=O)c2cc(OC)c3ccn(C)c3c2)cc2c1C[C@]1(C)CC[C@@H](O)C(C)(C)[C@H]1O2 | 31.5% |
| CCOC(=O)c1ccc(NC(=O)Nc2nncs2)cc1 | 5.62% (active) |
| Nc1nc(-c2cnccn2)nn1-c1nc2ccccc2s1 | 100% |
| CC1(C)C(N)=Nc2cc(OCCCN3Cc4ccccc4C3)c(OCC3CC3)cc21 | 36.2% |
| CC1=C[C@H]2c3c(c(O)c(O)c4oc5cc(O)ccc5c(=O)c34)[C@H](c3cc(O)c(O)c4oc5cc(O)ccc5c(=O)c34)[C@H]2C(C)(C)C1 | 17.8% |
| Fc1ccc(/C=C/c2cc(/C=C/c3ccc(F)cc3)n(-c3cc(F)cc(F)c3)n2)cc1 | 78.9% |

| Structure (SMILES) | growth |
| --- | --- |
| COc1cc(-c2c(-c3ccccc3)c[nH]c2C(=O)NCCCO)c(OC)c2c1OCO2 | 91.4% |
| CCOC(=O)C1=C(c2ccccc2)N=c2s/c(=C/c3ccc(Br)cc3)c(=O)n2C1c1ccc(O)cc1 (stereo not given) | 94.9% |
| COc1cc(C2CC(=O)Nc3c2c(C)nn3-c2nc3ccccc3[nH]2)cc(OC)c1O (stereo not given) | 43.7% |
| O=C(O)c1cc2c(s1)C(=O)c1sccc1C2=O | 10.9% |
| CCCCCCCCc1ccc(CCC(N)(CO)CO)cc1 | -14.1% (active) |
| COc1ccc(OC)c(-c2cc(-c3ccc(Cl)cc3)c3c(N)c(C(=O)c4ccc(Cl)cc4)sc3n2)c1 | 110% |
| O=C(/C=C/c1cc2ccccc2[nH]c1=O)c1ccc2c(c1)OCO2 | 79% |
| COc1ccc2c(c1)Nc1ccccc1S2 | 102% |
| COc1ccc(C(=O)/C=C/c2ccc(Cl)cc2)cc1S(=O)(=O)Nc1c(N)nc(SC)[nH]c1=O | 36.8% |
| COc1cc(C2C3CC4CCCC[C@H]4N3[C@@]3(C(=O)Nc4cc(Cl)ccc43)C2C(=O)c2nc3ccccc3[nH]2)cc(OC)c1OC (stereo not given in full) | 21.8% |
| COc1ccc(/C=C2\COc3ccc(-c4ccccc4)cc3C2=O)cc1O | -34% (active) |
| CCCCCCN(CCCCCC)CC(O)c1ccc2c3c(cccc13)CC2 (stereo not given) | 64.6% |
| CCCCCCCCCCCCCC1=NC(C)(C)CN1C(C)C | -66.7% (active) |
| Oc1c(CN2CCOCC2)cc(COCc2ccccc2)c2cccnc12 | 0.702% (active) |
| N#CSCc1cc(Cl)c(CSC#N)cc1Cl | 22.1% |
| Oc1cc2ccccc2c(-c2c(O)c(O)cc3ccccc23)c1O | 19.8% |
| CCCN=C(N)c1ccc(NC(=O)c2ccc(C(=O)Nc3ccc(C(N)=NCCC)cc3)cc2)cc1 | 77% |
| Brc1ccc(Cn2nnnc2-c2ccn(-c3ccccc3)n2)cc1 | 69.1% |
| CC(C)c1ccc(C(=O)Nc2sc3c(c2C#N)CCC(=O)C3)cc1 | -16.7% (active) |
| COc1ccc(-c2cc(-c3cc(OC)c(OC)c(OC)c3)c(C#N)c(=O)n2CCCCC(=O)O)cc1 | 103% |
